The values below come from PubChem BioAssay (NCI).

Values joined by “and” are separate entries in the source; they are usually repeats but may differ in a detail not shown here. Equal entries are not always repeated. The panel holds about 83,000 compounds, 20% with a hit somewhere; the sample as a whole holds those more often.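 Negative percent growth values reflect cell death: -40 means 40% of the cells present at the start died, and -100 means all died.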 Unmarked numbers belong to inactive results. Active and inactive are the calls of the source. The calls were made as follows: active = growth percent below 10; inactive = the rest.

The test system of this assay is MDA-MB-468 breast. As to the kind of experiment: NCI-60 one-dose screen, 48 h (100 = growth as untreated, 0 = no growth, -100 = all killed). Particulars: 10 µM unless noted.
On to `CC1=C(C)C(=O)O[C@@H]([C@](C)(O)[C@]2(O)CC[C@@]3(O)[C@@H]4C[C@H]5O[C@]56CC=CC(=O)[C@]6(C)[C@H]4CC[C@]23C)C1`, for which the growth is -26.3% (active).

In the case of `CCCCCN(CCCCC)CC(O)c1cc(Cl)ccc1OC` (configuration not stated), the growth is 57.7%.

For `Cc1cc(N)ccc1N`, the growth is 86.4%.

For the molecule `COc1cc(/C=N/C2=C(C#N)C(c3ccco3)c3c(c4cc(C)ccc4oc3=O)O2)cc(OC)c1OC` (configuration not stated), the growth is 109%.

With `CC(C)(C)NCC(O)c1ccccc1Cl` (configuration not stated), the growth is -12.6% (active).

With `CC(=O)[O][Hg][c]1nc2c(c(=O)n(C)c(=O)n2C)n1C`, the growth was 102%.

For `CCOc1cc(C=C(C#N)C#N)cc(Br)c1O`, the growth was 119%.

`CCCCOC(=O)c1ccccc1C(=O)O.CCCCOC(=O)c1ccccc1C(=O)O.[Cu+2]`: the growth was 103%.

As to `Oc1ccc(O)c(Cl)c1`, the growth was 89.7% and 95.1%.

Turning to `O=NN(c1ccccc1)c1ccccc1`, the growth is 95%.

Consider `CCCC(C)C1(CC)C(=O)NC(=O)N(C)C1=O` (configuration not stated), for which the growth is 94.2%.

Regarding `O=C1Nc2ccccc2C2c3cccn3-c3ccccc3CN12` (configuration not stated), the growth is 30.5%.

For the molecule `Cc1c2cc(Cl)c3ccccc3c2c[n+]2ccccc12`, the growth was -71.5% (active).

Regarding `O=C1NC(=O)C(=C/C=C/c2ccccc2)C(=O)N1`, the growth was 44.2%.

For `CC1=C2C(=O)[C@](C)(CO)C=C2C(=O)[C@](C)(O)C12CC2`, the growth is -69.8% (active).

As to `CCCC1CCCCC12C(=O)NC(=O)NC2=O` (configuration not stated), the growth was 113%.

As to `CCCCn1c(=O)c(C(=O)NCc2ccccc2Cl)c(O)c2ccccc21`, the growth is 70.6%.

For `CCCC(C)(C)c1ccc2c(c1)OC(C)(C)[C@@H]1CC=C(C)C[C@@H]21`, the growth is 97.6%.

Consider `COC(=O)[C@@H](C)C[C@H](Cc1ccccc1)NC(=O)c1nc([C@@H](C[C@H](C(C)C)N(C)C(=O)[C@@H](NC(=O)[C@H]2C[C@H](O)CCN2C)C(C)C)OC(C)=O)sc1C(C)C`, for which the growth was -0.0807% (active).

Consider `Oc1ccc(Br)cc1CN1CCN(Cc2ccc(Cl)cc2)CC1`, for which the growth is 95.9%.

On to `CC1(C)N=C(N)N=C(N)N1c1ccc(OCCCCNC(=O)Nc2cccc(S(=O)(=O)F)c2)c(Cl)c1`, for which the growth is 40.9%.

For `[N-]=[N+]=CC(=O)CCC(=O)C=[N+]=[N-]`, the growth is 113%.

Consider `Oc1c(Br)cc(Br)cc1Br.[Cu+2]`, for which the growth was 102%.

`N#CC(C#N)=C(C#N)C#N`: the growth was 102%.

Regarding `COC(=O)CCC1=C(C)c2cc3[n-]c(cc4nc(cc5[n-]c(cc1n2)c(CCC(=O)OC)c5C)C=C4C)cc3C.[Cd+2]`, the growth was 81.6%.

On to `CC1(C)N=C(N)N=C(N)N1c1ccc(CCCCc2ccc(Cl)c(S(=O)(=O)F)c2)c(Cl)c1`, for which the growth was 6.7% (active).

As to `CC(/C=N/N=C(N)N)=N\N=C(N)N`, the growth is 88.7%.
